Results as given in PubChem BioAssay AID1159580 (chemical genetic matrix, 2015).
In all, about 5,500 compounds went through this assay and about 2,000 (36%) were called active. Roughly 18% stayed inconclusive and do not appear here. No stated cut-off is given here; in the data, active means normalized growth mostly below about 0.91 (no sharp cut-off); inconclusive means no clear call, values can overlap the other calls; inactive means mostly above about 0.92. The list shows a part of the results.

Test: chemical genetic growth profiling, strain panel (AID 1159580);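 further: tested at 20 µM; growth read once vehicle control cultures reached saturation at 30 °C; 1 = growth at the plate median or of vehicle wells; lower values mean less growth of the strain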
Conditions: growth OD

Measured: normalized growth

CCCC(=O)Nc1ncnc2c1ncn2C1O[C@@H]2COP(=O)(O)O[C@H]2[C@H]1OC(=O)CCC (stereo not given in full)
inactive: S. cerevisiae deletion strains, locus YJR066W, strain TOR1, hits give low values 0.97 | S. cerevisiae deletion strains, locus YKL009W, strain mrt4, hits give low values 1.01 | S. cerevisiae deletion strains, locus YKL068W, hits give low values 1.03 | S. cerevisiae deletion strains, locus YKL085W, strain MDH1 (second series), hits give low values 1.01 | S. cerevisiae deletion strains, locus YKL085W, strain MDH1, hits give low values 1.01 | S. cerevisiae deletion strains, locus YKL160W, strain elf1, hits give low values 0.999 | S. cerevisiae deletion strains, locus YKL190W, strain CNB1, hits give low values 1.01 | S. cerevisiae deletion strains, locus YKR001C, strain vps1, hits give low values 1.04 | S. cerevisiae deletion strains, locus YKR026C, strain gcn3, hits give low values 0.979 | S. cerevisiae deletion strains, locus YKR091W, strain srl3, hits give low values 0.989 | S. cerevisiae deletion strains, locus YLL001W, strain dnm1, hits give low values 0.967 | S. cerevisiae deletion strains, locus YLL026W, hits give low values 0.985 | S. cerevisiae deletion strains, locus YLL041C, strain sdh2, hits give low values 0.98 | S. cerevisiae deletion strains, locus YLR027C, strain aat2, hits give low values 0.999 | S. cerevisiae deletion strains, locus YLR039C, strain RIC1, hits give low values 1.02 | S. cerevisiae deletion strains, locus YLR058C, strain SHM2, hits give low values 1.01 | S. cerevisiae deletion strains, locus YLR102C, strain apc9, hits give low values 1.01 | S. cerevisiae deletion strains, locus YLR113W, strain HOG1, hits give low values 1.01 | S. cerevisiae deletion strains, locus YLR221C, strain rsa3, hits give low values 0.945 | S. cerevisiae deletion strains, locus YLR258W, strain gsy2, hits give low values 0.965 | S. cerevisiae deletion strains, locus YLR262C, strain YPT6 (second series), hits give low values 0.984 | S. cerevisiae deletion strains, locus YLR262C, strain YPT6, hits give low values 1.04 | S. cerevisiae deletion strains, locus YLR268W, strain sec22, hits give low values 1.03 | S. cerevisiae deletion strains, locus YLR320W, strain mms22, hits give low values 0.949 | S. cerevisiae deletion strains, locus YLR330W, strain CHS5, hits give low values 1.01 | S. cerevisiae deletion strains, locus YLR342W, strain FKS1 (second series), hits give low values 1 | S. cerevisiae deletion strains, locus YLR342W, strain FKS1, hits give low values 0.992 | S. cerevisiae deletion strains, locus YLR357W, strain rsc2, hits give low values 1 | S. cerevisiae deletion strains, locus YLR370C, strain arc18, hits give low values 0.952 | S. cerevisiae deletion strains, locus YLR371W, strain rom2, hits give low values 1.02 | S. cerevisiae deletion strains, locus YLR384C, strain iki3, hits give low values 0.976 | S. cerevisiae deletion strains, locus YLR418C, strain cdc73, hits give low values 1.04 | S. cerevisiae deletion strains, locus YML016C, strain PPZ1, hits give low values 1.01 | S. cerevisiae deletion strains, locus YML032C, strain rad52, hits give low values 1.03 | S. cerevisiae deletion strains, locus YML120C, strain ndi1, hits give low values 0.962 | S. cerevisiae deletion strains, locus YML124C, strain tub3, hits give low values 1.01 | S. cerevisiae deletion strains, locus YMR058W, strain fet3, hits give low values 0.986 | S. cerevisiae deletion strains, locus YMR078C, strain ctf18, hits give low values 1.03 | S. cerevisiae deletion strains, locus YMR125W, strain sto1, hits give low values 0.971 | S. cerevisiae deletion strains, locus YMR129W, hits give low values 0.991 | S. cerevisiae deletion strains, locus YMR205C, strain PFK2, hits give low values 0.98 | S. cerevisiae deletion strains, locus YMR223W, strain ubp8, hits give low values 1.03 | S. cerevisiae deletion strains, locus YMR231W, strain pep5, hits give low values 0.988 | S. cerevisiae deletion strains, locus YMR263W, strain SAP30, hits give low values 1 | S. cerevisiae deletion strains, locus YMR307W, strain GAS1, hits give low values 0.995 | S. cerevisiae deletion strains, locus YNL067W, strain RPL9B, hits give low values 1 | S. cerevisiae deletion strains, locus YNL071W, strain lat1, hits give low values 0.987 | S. cerevisiae deletion strains, locus YNL128W, strain TEP1, hits give low values 1.02 | S. cerevisiae deletion strains, locus YNL153C, strain GIM3, hits give low values 1 | S. cerevisiae deletion strains, locus YNL183C, strain NPR1, hits give low values 0.969 | S. cerevisiae deletion strains, locus YNL209W, strain ssb2, hits give low values 0.982 | S. cerevisiae deletion strains, locus YNL233W, strain BNI4, hits give low values 0.999 | S. cerevisiae deletion strains, locus YNL248C, strain rpa49, hits give low values 1.02 | S. cerevisiae deletion strains, locus YNL250W, strain rad50, hits give low values 1.03 | S. cerevisiae deletion strains, locus YNL271C, strain bni1, hits give low values 1.02 | S. cerevisiae deletion strains, locus YNL298W, strain CLA4, hits give low values 1.02 | S. cerevisiae deletion strains, locus YNL307C, strain MCK1, hits give low values 1.03 | S. cerevisiae deletion strains, locus YNL322C, strain KRE1 (second series), hits give low values 0.975 | S. cerevisiae deletion strains, locus YNR049C, strain mso1, hits give low values 0.981 | S. cerevisiae deletion strains, locus YNR052C, strain pop2, hits give low values 1.02 | S. cerevisiae deletion strains, locus YOL006C, strain TOP1, hits give low values 1.03 | S. cerevisiae deletion strains, locus YOL012C, strain htz1 0.919 | S. cerevisiae deletion strains, locus YOL147C, strain pex11, hits give low values 1.02 | S. cerevisiae deletion strains, locus YOR001W, strain rrp6, hits give low values 1.02 | S. cerevisiae deletion strains, locus YOR061W, strain CKA2, hits give low values 1.02 | S. cerevisiae deletion strains, locus YOR069W, strain VPS5, hits give low values 1 | S. cerevisiae deletion strains, locus YOR070C, strain gyp1, hits give low values 0.988 | S. cerevisiae deletion strains, locus YOR080W, strain dia2, hits give low values 0.983 | S. cerevisiae deletion strains, locus YOR083W, strain WHI5, hits give low values 0.986 | S. cerevisiae deletion strains, locus YOR106W, strain vam3, hits give low values 0.982 | S. cerevisiae deletion strains, locus YOR136W, strain idh2, hits give low values 1.02 | S. cerevisiae deletion strains, locus YOR144C, strain elg1, hits give low values 1.02 | S. cerevisiae deletion strains, locus YOR184W, strain ser1, hits give low values 1.02 | S. cerevisiae deletion strains, locus YOR231W, strain MKK1, hits give low values 1.03 | S. cerevisiae deletion strains, locus YOR265W, strain rbl2, hits give low values 0.978 | S. cerevisiae deletion strains, locus YOR270C, strain vph1, hits give low values 0.983 | S. cerevisiae deletion strains, locus YOR290C, strain snf2, hits give low values 0.961 | S. cerevisiae deletion strains, locus YOR316C, strain cot1, hits give low values 1.02 | S. cerevisiae deletion strains, locus YPL051W, strain arl3, hits give low values 0.997 | S. cerevisiae deletion strains, locus YPL078C, strain atp4, hits give low values 0.99 | S. cerevisiae deletion strains, locus YPL106C, strain sse1, hits give low values 0.941 | S. cerevisiae deletion strains, locus YPL240C, strain hsp82, hits give low values 0.994 | S. cerevisiae deletion strains, locus YPL241C, strain CIN2, hits give low values 1.01 | S. cerevisiae deletion strains, locus YPL256C, strain CLN2, hits give low values 1.06 | S. cerevisiae deletion strains, locus YPR119W, strain clb2, hits give low values 1.02 | S. cerevisiae deletion strains, locus YPR141C, strain kar3, hits give low values 1.01 | S. cerevisiae deletion strains, locus YPR163C, strain tif3, hits give low values 1.03 | S. cerevisiae deletion strains, locus YPR167C, strain met16, hits give low values 1.01 | S. cerevisiae deletion strains, strain wtn01, hits give low values 1.02 | S. cerevisiae strains, strain wild type, hits give low values 1.01
